Bioassay records from PubChem BioAssay.
The list is not random: actives were taken first. Their share in the collection is about 3.6%.
Nrf2 inh – Nrf2 pathway inhibition; A549 ARE-Fluc reporter, luciferase luminescence, 18-24 h; Potency, µM (highest dose often 46 µM), for the others: top-dose activity change, negative = inhibition, most hits filed as inhibitors; 2.1% of 360,000 active; AID 504444; also: % is scaled to controls: 0 for no effect and ±100 for the full control effect; nearly all actives have a fitted effect of over 60% in size
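Two sequential reads on A549 ARE_Fluc cells exposed to compound for 18-24 h: a CellTiter-Fluor fluorescence read for viability, then a luciferase luminescence read for Nrf2/ARE activity.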
A549 viability – kills or reduces viability of A549 cells in Nrf2 counter-screen; AID 504648; 0.16% of 390,000 active; Potency, µM (top dose mostly 46 µM), for the others: top-dose activity change, negative = cytotoxicity, hits mostly inhibitors; A549 ARE-Fluc cells, CellTiter-Fluor viability, 18-24 h; also: % is scaled to controls: 0 for no effect and ±100 for the full control effect
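A549 ARE_Fluc cells in 5% FBS OPTI-MEM were exposed to compounds in concentration-response for 18-24 h at 37 deg C. Viability was read by CellTiter-Fluor fluorescence (Ex 405/Em 525) after 30 min, before the luciferase read.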
HepG2 tox-1 – HepG2 cytotoxicity, counter-screen for TGF-b inhibitors; 0.76% of 410,000 active; Potency, µM (series often up to 46.1 µM), for the others: at the highest dose activity change, negative = cytotoxicity, most hits filed as cytotoxic; HepG2 CAGA-GFP viability, ATP luminescence, 18 h
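CellTiter-Glo luminescence gave cytotoxicity after 18 hours at 37 degrees C. The cells were HepG2 CAGA-GFP in 1% FBS DMEM, stimulated with 500 pg/mL TGF-beta after compound addition. %Activity was normalised to no-cell wells (complete cell-killing) and DMSO (no toxicity), and curves were fitted and classified.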
TGFb SMAD3 inh – inhibitors of TGF-b signaling. HepG2 CAGA-GFP TGF-b/SMAD3 reporter, GFP fluorescence, 18 h; TGF-beta stimulated, 500 pg/mL final. Potency, µM (top dose mostly 46.1 µM), without a hit: top-dose activity, negative = inhibition, most hits filed as inhibitors. 1.2% of 410,000 active. AID 588855; also: % is scaled to controls: 0 for no effect and ±100 for the full control effect; nearly all actives have a fitted effect of over 65% in size
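Using HEPG2 CAGA-GFP reporter cells at 1000 cells/well, we pinned test compounds, stimulated with recombinant TGF-beta (500 pg/mL final) and measured total well GFP after 18 h.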
Nrf2 activator – activates Nrf2 signaling. AREc32 ARE-luciferase reporter (MCF7-derived line), luminescence, 24 h. Potency, µM (titrated, usually from 46.1 µM), inactives show at the top dose activation, actives largely listed as activators. 0.31% of 410,000 active. AID 624171; also: % of control where 0% means no effect; nearly all actives have a fitted effect of over 65% in size
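ARE activation measured as luciferase luminescence (Steady-Glo, 30 min RT) in AREc32_Fluc cells after 24 hr compound exposure at 37 deg C, 5% CO2; cells seeded overnight at 1000/well in OPTI-MEM, 5% FBS.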
TGFb confirm – confirmation of TGF-b signaling inhibitors in HepG2 reporter cells; shares compounds with TGFb SMAD3 inh; HepG2 CAGA-GFP TGF-b reporter, GFP fluorescence, 18 h; cells stimulated with TGF-beta, 500 pg/mL; Potency, µM (titrated, usually from 46.1 µM), without a hit: top-dose activity, negative = inhibition, most hits filed as inhibitors; 63% of 1,600 active; AID 720534; also: % is scaled to controls: 0 for no effect and ±100 for the full control effect; nearly all actives have a fitted effect of over 65% in size
HepG2 tox-2 – toxic to HepG2 cells in TGF-b counterscreen | HepG2 CAGA-GFP viability, ATP luminescence, 18 h; cells stimulated with TGF-beta, 500 pg/mL | 27% of 1,600 active | Potency, µM (doses to about 46.1 µM), inactives show at the top dose activity, negative = cytotoxicity, hits mostly inhibitors | shares compounds with TGFb SMAD3 inh; also: % is scaled to controls: 0 for no effect and ±100 for the full control effect; nearly all actives have a fitted effect of over 70% in size
TGFb CCL64 inh – blocks TGF-b signaling in CCL64 reporter cells | Potency, µM (highest dose often 46.1 µM), for the others: top-dose activity, negative = inhibition, actives largely listed as inhibitors | CCL64 CAGA-GFP reporter, TGF-b stimulated, GFP fluorescence, 18 h | AID 720536 | 41% of 1,600 active | shares compounds with TGFb SMAD3 inh; also: nearly all actives have a fitted effect of over 65% in size
TGFb COP inh – TGF-b inhibition validated with COP promoter. shares compounds with TGFb SMAD3 inh. HepG2 COP-GFP TGF-b reporter, GFP fluorescence, 18 h; cells stimulated by added recombinant TGF-beta. Potency, µM (series often up to 46.1 µM), for the others: at the highest dose activity, negative = inhibition, usual class: inhibitors. 3% of 1,600 active. AID 720537; also: nearly all actives have a fitted effect of over 70% in size
* hit, by the source's call; ? = inconclusive; · = no result shown; [ ] = dose if it differs, or a comment. Calls follow the shape of the dose curve; as a rule, active = well fitted curve in the direction sought with a large enough effect; inconclusive = small, poorly fitted or top-dose-only effect, or another doubt; inactive = no such curve, though single readings can be large; an effect the other way counts as inactive or inconclusive. Potency is read from the fitted curve at half-maximal effect.

SMILES | Nrf2 inh | A549 viability | HepG2 tox-1 | TGFb SMAD3 inh | Nrf2 activator | TGFb confirm | HepG2 tox-2 | TGFb CCL64 inh | TGFb COP inh
CS(=O)(=O)c1ccc2nc(NC(=O)c3ccc(NS(=O)(=O)c4ccc(F)c(F)c4)cc3)sc2c1 | -4% | 0% | -1% | ? | 0% | · | · | · | ·
O=C(c1cccs1)N(Cc1nc2sc3c(c2c(=O)[nH]1)CCCC3)C1CCCC1 | ? | -1% | 1% | ? | -1% | ? | ? | ? | 29%
O=C(NCc1cccnc1)c1cc(Sc2cccc(Cl)c2)nc2ccccc12 | -24% | 9% | -14% | 11µM* | 2% | ? | -29% | ? | 27%
O=C(Nc1ccc(N2CCOCC2)cc1)c1ccc([N+](=O)[O-])o1 | ? | -9% | -61% | 5.6µM* | ? | 12µM* | 23µM* | ? | 13%
COc1ccc(NS(=O)(=O)c2cccc(NC(=O)CCC(=O)c3ccc(Cl)cc3)c2)cc1 | 21µM* | -28% | -23% | 10µM* | 9% | 16µM* | ? | ? | 46%
CCc1nc(-c2cc(S(=O)(=O)N3CCN(c4ccccc4OC)CC3)ccc2OC)no1 | -2% | -2% | -3% | 15% | 0% | · | · | · | ·
Cc1nc2cc(-c3cccc(F)c3)nn2c(C)c1CCC(=O)NC(C)c1ccc2c(c1)OCCO2 (centres undefined) | ? | 0% | -18% | ? | 11% | ? | -29% | 29µM* | 11%
NC(Cc1ccc(C(F)(F)F)cc1)c1csc(Nc2cnccn2)n1 (centres undefined) | · | · | -68% | 7.1µM* | 7%[9.22 µM] | ? | ? | ? | 62%
CN(C)CCCN(C(=O)CCOc1ccccc1)c1nc2ccc(F)cc2s1 | ? | -27% | -125% | 3.5µM* | ? | 15µM* | ? | 8.2µM* | ?
NC(=S)N/N=C\c1c(OCc2ccccc2Cl)ccc2ccccc12 | ? | 1% | -5% | 6.3µM* | 4% | 5.8µM* | ? | 8.2µM* | 34%
O=c1c(Cc2ccc(Cl)cc2Cl)c(O)ccn1Cc1ccc(Cl)cc1 | · | -6% | 1% | 11µM* | 0% | ? | ? | ? | 24%
O=C(c1cc(-c2ccccc2Cl)nc2ccc(Br)cc12)N1CCN(c2ccccn2)CC1 | ? | -27% | -27% | ? | 0% | -30% | ? | ? | 11%
COc1ccc2c(c1)OC[C@H]1[C@H]2N2C(=O)CN(Cc3ccc(Cl)cc3)C(=O)[C@@]2(C)[C@H]1c1ccccc1 | -2% | -13% | -25% | 5µM* | 5% | ? | -4% | -1% | 0%
Cc1ccccc1Nc1cc(C(=O)NCCc2ccc(Cl)cc2)c2ccccc2n1 | ? | -27% | -34% | ? | 0% | · | · | · | ·
